Screen size: about 2,100 compounds; about 770 (37%) were called active. The list shows a part of the results. Unmarked numbers belong to inactive results.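 The calls were made as follows: active = by-eye trace score of 1 for enhancers or -1 for inhibitors, so actives lie on both sides (some results past the limit were not filed as active); inactive = score 0, or 3 fluorescent, or 4 baseline rise.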

Sequence of G protein-activated inward rectifier potassium channel 2 (Homo sapiens) + G protein-activated inward rectifier potassium channel 1 (Homo sapiens) (P48051 whole entry, looked up): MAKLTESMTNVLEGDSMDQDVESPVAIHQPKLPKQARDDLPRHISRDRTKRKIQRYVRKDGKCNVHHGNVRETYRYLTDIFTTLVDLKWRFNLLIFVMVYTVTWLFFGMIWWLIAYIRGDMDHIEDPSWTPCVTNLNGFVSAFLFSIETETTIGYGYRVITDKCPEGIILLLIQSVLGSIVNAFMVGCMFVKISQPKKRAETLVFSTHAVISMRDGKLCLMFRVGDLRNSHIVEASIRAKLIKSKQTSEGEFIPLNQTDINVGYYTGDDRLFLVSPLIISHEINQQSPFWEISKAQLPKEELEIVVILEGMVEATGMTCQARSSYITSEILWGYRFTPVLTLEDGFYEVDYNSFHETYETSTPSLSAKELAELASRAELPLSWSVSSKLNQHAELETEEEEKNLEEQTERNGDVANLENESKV
Sequence of G protein-activated inward rectifier potassium channel 2 (Homo sapiens) + G protein-activated inward rectifier potassium channel 1 (Homo sapiens) (P48549 whole entry, looked up): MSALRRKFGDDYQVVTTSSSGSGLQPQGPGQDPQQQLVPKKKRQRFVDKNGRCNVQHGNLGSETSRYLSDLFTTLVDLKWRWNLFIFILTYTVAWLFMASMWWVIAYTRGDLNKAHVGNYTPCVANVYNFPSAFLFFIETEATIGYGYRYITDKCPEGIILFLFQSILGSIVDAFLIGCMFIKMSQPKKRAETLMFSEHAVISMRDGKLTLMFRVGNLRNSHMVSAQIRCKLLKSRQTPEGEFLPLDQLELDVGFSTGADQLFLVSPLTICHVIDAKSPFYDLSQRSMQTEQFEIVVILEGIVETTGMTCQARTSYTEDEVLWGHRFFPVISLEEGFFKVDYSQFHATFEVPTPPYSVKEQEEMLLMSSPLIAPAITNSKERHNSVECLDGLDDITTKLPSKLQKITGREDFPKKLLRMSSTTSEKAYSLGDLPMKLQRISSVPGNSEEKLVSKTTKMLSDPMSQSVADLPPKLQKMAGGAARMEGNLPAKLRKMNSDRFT

This experiment addresses G protein-activated inward rectifier potassium channel 2 (Homo sapiens) + G protein-activated inward rectifier potassium channel 1 (Homo sapiens) (UniProt P48051+P48549). In words: GIRK1/2 thallium flux modulators, retest, confirmation, cell-based, HEK293 rmGlu8/hGIRK1/2, FluoZin-2 (AID 623911). The settings on record: HEK293 rmGlu8/hGIRK1/2, thallium flux FluoZin-2; actives lie on both sides; glutamate co-added at its EC20 level.
For the molecule `O=C(c1ccc(-c2ccccc2)cc1)N1CCN(c2ncccn2)CC1`, the manual score is 0. With `Cc1cc(NC(=O)COc2ccc(Cl)cc2Cl)n(-c2ccccc2)n1`, the manual score was 1 (active). Regarding `CCCc1cc(-c2n[nH]c(=S)n2CC(C)C)cs1`, the manual score is 0. Next, `CCNc1nnc(-c2ccc(C)cc2)o1`: -0.5; `CCc1c(C)nc(SCC(=O)N2CCc3ccccc32)[nH]c1=O`: 3; `COc1ccc(/C=C2\C(=O)NC(=S)N2C(=O)c2ccc(F)cc2)cc1`: 0. The result for `S=c1[nH]nc(-c2ccc(Br)o2)n1Cc1ccccc1` reads 1 (active); that for `CCCCN1C(=O)c2ccccc2C1C(=O)NC1CCCC1` (stereo unspecified), 0. As for `CCOC(=O)C(C)Sc1nnc(-c2c[nH]c3ccccc23)n1C` (stereo unspecified), the manual score is -0.5. For `CC(C)COc1ccc(Cc2cnc(N)nc2N)cc1`, the manual score was 0. The result for `CCCCn1c(=S)[nH]c2c(oc3ccc(Cl)cc32)c1=O` reads 1 (active); that for `CCOC(=O)N1CCN(C(=O)CSc2nc3c(c(=O)n2-c2ccccc2OC)SCC3)CC1`, 0; that for `O=C(COC(=O)c1cccc(N2C(=O)c3ccccc3C2=O)c1)Nc1ccccc1`, 0. The result for `COc1cccc(-c2nnc(Nc3nc4c(F)cccc4s3)o2)c1` reads 1 (active). The result for `N#CC1=C(N)Oc2n[nH]c(-c3cccs3)c2C1c1ccco1` (stereo unspecified) reads 3; that for `Cc1cc2[nH]c(=O)c3ccccc3n2n1`, 0; that for `Cc1ccc(N=Cc2cc3c(cc2O)OC(N)=C(C#N)C3c2ccccc2)cc1` (stereo unspecified), 0.

In the case of `O=C(NC(=S)NCCc1ccccc1)c1ccccc1`, the manual score was 0. The result for `O=C(COc1ccccc1)NC(=S)N1CCc2ccccc21` reads 1 (active); that for `CC(C)(C)S(=O)(=O)c1ccc(S(=O)(=O)C(C)(C)C)s1`, 0; that for `CN(c1ccc(OCC(=O)OCC(=O)Nc2ccccc2F)cc1)S(=O)(=O)c1cccs1`, 0. Next, `O=C(NC(=S)N1CCCCC1)c1cccs1`: 1 (active). The result for `Cc1ccc(NC(=O)COC(=O)/C=C/c2ccco2)cc1S(=O)(=O)N(C)C` reads 1 (active); that for `CCN(CC)C(=O)CSc1nc2ccccc2c(=O)n1-c1ccccc1OC`, 0. `COC(=O)C1=NN(c2ccccc2)C2C(=O)N(c3ccccc3OC)C(=O)C12` (stereo unspecified): the manual score was 0.

Regarding `C=C(C)CNC(=S)Nc1cccc2cnccc12`, the manual score is 0.

On to `O=C(Nc1nc(-c2ccccc2)c(-c2ccccc2)o1)c1ccc(F)cc1`, for which the manual score was 1 (active).

As for `CNC(=S)N/N=C1\C(=O)c2cccc3cccc1c23`, the manual score is 1 (active). Take `CCOc1cc(C(=O)NCc2ccncc2)cc(OCC)c1OCC`: the manual score was 0.

With `CCc1ccc(NC(=S)NNC(=O)c2ccccc2OC(F)F)cc1`, the manual score was 1 (active). The result for `CCOC(=O)c1cnc(SCC(=O)Nc2nc(C)c(C)s2)nc1N` reads 0. Next, `CCN(CC)CCCNC(=O)c1cc(-c2ccc(Cl)c(Cl)c2)on1`: -1 (active); `O=C(COc1ccc(Cl)cc1Cl)NC(=S)N1CCCc2ccccc21`: 0; `Cc1ccccc1-n1nnc2c(=O)oc3ccccc3c21`: 0. Next, `COc1ccc(/C=N/n2c(-c3cccs3)n[nH]c2=S)cc1`: 1 (active); `N#CCN1C(=S)N=C(Nc2cccc(Cl)c2)C12CCCCC2`: 0.5; `O=C(NNC(=O)c1cccs1)Nc1cccc(Cl)c1`: 1 (active). Consider `Cc1cccc(NC(=S)NC(=O)c2cc(-c3ccccc3)nc3ccccc23)c1`, for which the manual score was 0.

As to `O=C(Nc1ccc(F)cc1)c1cccnc1N1CCOCC1`, the manual score was 0.

Consider `O=C(Nn1c(C2CCCCC2)nc2ccccc2c1=O)c1ccc([N+](=O)[O-])cc1Cl`, for which the manual score was 0. Consider `CCOC(=O)c1[nH]c(C)c(C(=O)NC2CCCCC2)c1C`, for which the manual score is 0.

With `Cc1ccc(NC(=S)NCc2ccccc2)cc1[N+](=O)[O-]`, the manual score was 1 (active).

On to `Cc1ccccc1-n1c(SCc2ccccn2)nc2n[nH]c(C)c2c1=N`, for which the manual score was 0.

`CC(=O)Nc1nnc(C)s1`: the manual score was 0. For the molecule `COc1ccccc1N=Cc1nc(-c2ccccc2)oc1OC(C)=O`, the manual score was 0. The result for `COC(=O)C(C)N(C(=O)c1cccc(Cl)c1)c1c(C)cccc1C` (stereo unspecified) reads -1 (active); that for `Oc1oc(-c2cccc3ccccc23)nc1/C=N/c1nccs1`, 0. Next, `COc1cccc2sc(Nc3nc(-c4ccccn4)cs3)nc12`: 1 (active). Regarding `Nn1c(SC/C=C/c2ccccc2)nnc1-c1ccccn1`, the manual score was 0.

With `O=C(Nc1nc(=O)c2ccccc2s1)c1ccccc1`, the manual score was 1 (active). Next, `CC1CC(C)CN(CCCn2c(=S)[nH]c3ccccc3c2=O)C1` (stereo unspecified): -0.5; `O=C(Nc1nnc(-c2ccc(Cl)cc2)o1)c1ccc(N2C(=O)CCC2=O)cc1`: 0. `N=c1c2c(-c3ccccc3)c(-c3ccccc3)n(Cc3ccccc3)c2ncn1CCCO`: the manual score is -1 (active). In the case of `C=CCOn1c(=O)c(-c2cccs2)[n+]([O-])c2ccccc21`, the manual score was 3. For `Cc1ccc(NC(=O)c2ccc(COc3ccc4c(c3)CCC4)cc2)c(C)c1`, the manual score is 0. Next, `Cc1ccccc1NC(=S)NC(=O)c1cc(-c2ccccc2)nc2ccccc12`: 0; `CN(C)S(=O)(=O)c1ccc(C(=O)Nc2nnc(-c3ccc4c(c3)CCCC4)o2)cc1`: 0; `Cc1ccc(OCC(=O)NNC(=O)C(=O)NC(C)(C)C)cc1`: 1 (active). As for `O=C(CSc1c[nH]c2ccccc12)NCc1ccc2c(c1)OCO2`, the manual score is -0.5. Next, `Cc1[nH]n(-c2cccc3ccccc23)c(=O)c1/C=N/c1sc2c(c1C#N)CCC2`: 1 (active); `Clc1ccc2[nH]c3c(NCC4CCCO4)ncnc3c2c1` (stereo unspecified): 0. Next, `S=c1nn[nH]n1C12CC3CC(CC(C3)C1)C2`: 1 (active); `Cc1c(C#N)c2ccccc2n1CC(=O)O`: 0; `O=C(CCS(=O)NCc1ccccc1)NCc1ccccc1` (stereo unspecified): 0. Next, `Cc1cccc(-n2ncc3c(NCCc4ccc(S(N)(=O)=O)cc4)ncnc32)c1`: 0; `COc1ccc2c(c1)C(C)=CC(C)(C)N2C(=O)CNCc1ccc2c(c1)OCO2`: -1 (active); `O=C(/C=C/c1ccccc1)NC(NC(=S)Nc1cccc(O)c1)C(Cl)(Cl)Cl` (stereo unspecified): 3.

`C=CCN(CC=C)C(=S)NC(=O)c1ccc(C)c(Br)c1`: the manual score was 1 (active). Next, `CCCCCNC(=O)c1ccc2c(=O)[nH]c3c(C(=O)NCC4CCCO4)sc(=S)n3c2c1` (stereo unspecified): 0; `O=C(COc1ccccc1Cl)NC(=S)N1CCc2ccccc21`: 1 (active); `Cc1ccc(C(=O)N/N=C/C2=Cc3ccccc3OC2C)cc1` (stereo unspecified): 0.

The record behind these values is PubChem BioAssay AID623911 (Vanderbilt High Throughput Screening Facility, 2012).
